This excerpt belongs to a sample that is enriched for hits.
Tb PYK inh = blocks Trypanosoma brucei pyruvate kinase; 0.12% of 410,000 active; Potency, µM (titrated, usually from 76.8 µM), actives largely listed as inhibitors; TbPYK enzyme, Kinase-Glo Plus ATP luminescence, 45 min; AID 624173; note: nearly all actives have a fitted effect of over 50% in size
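Quantitative HTS: titrated library compounds versus trypanosomal pyruvate kinase in TEA buffer (pH 7.2) containing KCl, MgCl2, BSA and Tween-20. Reactions were initiated with ADP, 130 uM final. Kinase-Glo Plus luminescence was read after 45 min at RT.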
CHX counter = counter-screen hit for Shiga toxin inhibitors, cycloheximide | cell reporter, cycloheximide protein synthesis inhibition counterscreen | 12% of 300,000 active | AID 2314 | max response, %; in the data active = max response mostly above about 13%, no sharp cut-off; inactive = mostly below about 14%; note: read at 38.3 µM for the half of the compounds with a filed dose
Shiga inhibitor = Shiga toxin inhibition; Vero cells, Shiga toxin protein synthesis inhibition reporter; inhibition, % at 38.7 µM; 9.2% of 290,000 active; in the data active = inhibition mostly above about 28%, no sharp cut-off; inactive = mostly below about 43%
Giardia FBPA inh = Giardia lamblia aldolase inhibition. A8B2U2. purified Giardia FBPA. Potency, µM (series often up to 59.6 µM), most hits filed as inhibitors. 0.71% of 290,000 active; note: nearly all actives have a fitted effect of over 55% in size
Target sequence (A8B2U2 whole entry, looked up): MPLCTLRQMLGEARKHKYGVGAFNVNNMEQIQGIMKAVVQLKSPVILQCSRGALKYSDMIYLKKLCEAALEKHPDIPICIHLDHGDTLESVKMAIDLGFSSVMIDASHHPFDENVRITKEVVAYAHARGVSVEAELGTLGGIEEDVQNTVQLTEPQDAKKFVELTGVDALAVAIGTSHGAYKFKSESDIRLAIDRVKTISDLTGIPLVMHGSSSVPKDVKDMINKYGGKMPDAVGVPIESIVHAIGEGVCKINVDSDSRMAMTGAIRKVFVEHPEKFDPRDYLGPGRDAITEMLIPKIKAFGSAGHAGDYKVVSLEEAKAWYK
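40 nM FBPA preincubated 10 min at RT with compound (up to 57.5 uM final), then substrate plus GAPDH/TPI/NAD/arsenate coupling and diaphorase/resazurin added. Fluorescence read after 20 min at RT, 525/598 nm.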
RE007 growth inh = less growth of the S. pombe RE007 Vpr strain; S. pombe RE007 Vpr strain, BacTiter-Glo ATP luminescence, 24 h; Potency, µM (top dose mostly 92.2 µM), actives largely listed as inhibitors; 0.21% of 360,000 active; AID 651644; active = well fitted falling curve with a large enough effect; inconclusive = small, poorly fitted or top-dose-only effect; inactive = no such curve, though single readings can be large or run the other way; note: nearly all actives have a fitted effect of over 50% in size
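Fission yeast strain RE007, carrying one chromosomally integrated HIV-1 vpr copy, was seeded at OD 0.01 in PMG+AL medium with 23 nL pinned compound. After 24 h at 30 °C and 99% humidity, viability was read by BacTiter-Glo luminescence.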
LmPK inh = blocks Leishmania mexicana pyruvate kinase activity. purified LmPK, Kinase-Glo ATP luminescence, 1 h. Potency, µM (titrated, usually from 57.5 µM), most hits filed as inhibitors. 0.37% of 290,000 active
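0.1 nM LmPK, 0.5 mM PEP, 0.1 mM ADP; 50 mM imidazole pH 7.2, 7 mM MgCl2, 50 mM KCl; 1 h RT. Kinase-Glo luminescence readout, normalized to no-enzyme (full inhibition) and uninhibited wells.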
Hits are given with their value; 0 = inactive; ? = inconclusive; - = not tested or not shown; + = active, no number; [ ] = remark or other dose. Unless noted, calls come from the whole dose curve; as a rule, active = well fitted curve in the direction sought with a large enough effect; inconclusive = small, poorly fitted or top-dose-only effect, or another doubt; inactive = no such curve, though single readings can be large; an effect the other way counts as inactive or inconclusive.

SMILES	Tb PYK inh	CHX counter	Shiga inhibitor	Giardia FBPA inh	RE007 growth inh	LmPK inh
C(=N\Nc1nc2ccccc2[nH]1)/c1ccc2c(c1)OCO2	0	35	88	0	0	0
CCCC/C=C/[C@H](C)[C@@](C)(COC(=O)c1ccc(Br)cc1)Cc1ccccc1	-	0	0	0	-	-
C=CCN1c2ccccc2[C@]23C[C@@H](C(=O)OC)N(S(=O)(=O)c4ccc5c(c4)OCCN5C)C2=NC(C(=O)OC)=C(C(=O)OC)[C@H]13	-	-	-	0[12.9 µM]	-	0[11.5 µM]
O=C(NCc1ccco1)c1cc(=O)c2ccccc2o1	0	0	0	0	0	0
CC1(c2ccc(NC(=O)c3ccccc3F)cc2)CC1(Cl)Cl (centres undefined)	0	35	-	0	0	0
COc1cccc(NC(=O)c2cc3c(=O)n(Cc4cccnc4)ccc3nc2C)c1	0	-	-	-	-	-
COc1ccccc1C(=O)Nc1cccc(C(=O)c2ccccc2)c1	0	13	0	0	0	0
Cc1c(C(=O)N2CCC(N3CCSCC3)CC2)oc2c(F)cccc12	0	23	0	-	0	0
Nc1ccc2nc(NC(=O)C3CCCCC3)sc2c1	0	57	104	0	0	0
Cc1cccc(CC(=O)Nc2cccc(-c3nc4cccnc4s3)c2)c1	0	-	-	-	-	-
Cn1cc([N+](=O)[O-])c(C(=O)Nc2ccc(C3CCCCC3)cc2)n1	0	46	86	0	0	0
COC(=O)c1ccc(NC(=O)CC2C(=O)N(c3ccc(Cl)cc3)C(=O)N2Cc2ccco2)cc1 (centres undefined)	0	-	-	-	-	-
Cc1cc(C)nc(NC(=S)NC(=O)c2ccccc2F)n1	0	-	-	-	0	-
O=C(NC(=S)Nc1ccc2c(c1)C(=O)c1ccccc1C2=O)c1ccc(F)cc1	-	71.9	103.1	0	-	0
O=[N+]([O-])c1ccc(-[n+]2ccc3ccccc3c2)c([N+](=O)[O-])c1	0	-	-	-	0	-
O=C(/C=C/c1ccco1)Nc1scc(-c2ccccc2)c1C(=O)O	0	22	0	?	?	0
Nc1ccccc1C=C1Cc2ccccc2C1=O	0	-	-	-	0	-
COc1ccc(Cc2nc(C(=O)Nc3ccccc3)cs2)cc1	0	38.8	51.6	0	0	0
CC1CCCN(C(=O)Cn2nnc(-c3ccc([N+](=O)[O-])cc3)n2)C1 (centres undefined)	-	0	0	0	-	0
CN(C(=O)COC(=O)c1cc2ccccc2cc1O)C1CCCCC1	0	-	-	-	?	-
Cc1ccccc1CNC(=O)CCCn1c(=O)c2cccn2c2ccccc21	0	-	-	-	-	-
O=C(CSc1ncnc2sc3c(c12)CCCCC3)NCc1ccco1	0	63.1	103.4	0	0	0
CSc1nc(N)nc(SCC(=O)Nc2cccc(F)c2)c1C#N	0	0	77	0	-	0
CCc1cccc(C)c1NC(=O)Nc1ccc2c(c1)OCO2	0	0	0	0	0	0
Cc1ccc(C(=O)Nc2ccc(SC(F)F)cc2)s1	0	50.9	108.9	0	0	0
SMILES	Tb PYK inh	CHX counter	Shiga inhibitor	Giardia FBPA inh	RE007 growth inh	LmPK inh
CC(C)(C)c1ccc(OCCOCCn2c(-c3ccc(Cl)cc3)nc3ccccc3c2=O)cc1	0	-	-	-	-	-
CCc1ccccc1NC(=O)Nc1cc(C(=O)NCc2ccc(OC)cc2)ccc1N1CCCC1	0	-	-	-	-	-
COc1ccc(-c2nc3scc(CCNS(=O)(=O)c4c(C)cc(C)cc4C)n3n2)cc1OC	0	-	-	-	-	-
Cc1c(C(=O)Oc2ccc(F)cc2)sc2ncn(Cc3cccc(F)c3)c(=O)c12	0	0	0	0	0	0
COc1ccc(/C=N/NC(=O)c2cccc(O)c2)cc1Cn1nc(C)c([N+](=O)[O-])c1C	0	0	0	0	0	0
CC1=C(C(=O)Nc2ccc(CC(=O)NCc3ccccc3C)cc2)SCCO1	0	22	55	-	0	0
O=c1oc2ccccc2n1CCCCCn1c(=O)oc2ccccc21	0	0	0	0	0	0
Cc1ccc2c(c1)CNc1ccccc1O2	0	13	0	0	0	0
COc1ccc(C(=O)Cc2ccc(F)cc2)c(OC)c1	0	64	80	0	-	0
Cc1ccc(OCCn2c(C)nc3ccccc32)cc1	0	0	-	0	0	0
O=C(NN1C(=O)c2ccccc2C1=O)c1ccc2c(c1)C(=O)N(CC1CCCO1)C2=O (centres undefined)	0	19	44	0	0	0
Cc1cc(C(=O)CN2C(=O)C(=O)N(CCC3=CCCCC3)C2=O)c(C)n1C	0	-	-	-	0	-
Cc1cc(SCC(=O)NCC(c2cccs2)N2CCOCC2)c(C)cc1Br (centres undefined)	0	-	-	-	0	-
CSc1ccc(CCNC(=O)CCc2c(C)nc3c4cccnc4nn3c2C)cc1	0	-	-	-	-	-
O=C(Cc1c(F)cccc1Cl)NNC(=O)Nc1ccc2c(c1)OCO2	0	0	0	0	0	0
CCCCN(C)C(=O)C1CCCN(c2ncnc3onc(-c4ccc(F)cc4)c23)C1 (centres undefined)	0	-	-	-	-	-
CC(=O)C(Sc1nccc(-c2cccs2)n1)C(C)=O	0	0	0	18µM	?	0
O=C(Nc1ccc2ccccc2c1)c1cccc2ccccc12	0	-	-	-	0	-
Cc1cc(C)c2nc3s/c(=C/c4ccccc4)c(=O)n3c2c1	-	0	0	0	-	0
Cn1cccc1CC(=O)N/N=C/c1ccc(Cl)cc1	0	16	26	0	0	0
O=C(CN1C(=O)CCS(=O)(=O)c2ccccc21)Nc1ccc(Cl)cc1	0	0	0	0	0	0
COc1ccc(C(=O)Oc2cc(/C=N/NC(N)=S)ccc2OC)cc1	0	0	0	-	0	0
CC(=O)c1csc(COc2ccc(Cl)cc2)n1	0	44	38	0	0	0
Cc1ccc(C(=O)Nc2ncccc2O)cc1S(=O)(=O)N1CCCCC1	0	-	-	-	0	-
COc1ccc(NC(=O)CN2CCN(Cc3ccccc3)S2(=O)=O)c(OC)c1	0	-	-	-	-	-
SMILES	Tb PYK inh	CHX counter	Shiga inhibitor	Giardia FBPA inh	RE007 growth inh	LmPK inh
Cc1nc2ccccc2c(=O)n1-c1ccc(NC(=O)c2ccccc2[N+](=O)[O-])cc1	0	-	-	-	-	-
COc1cccc(C2CC(c3cccs3)=NN2C(=O)CCC(=O)O)c1OC (centres undefined)	0	11	0	0	0	0
CC(Sc1ccc(S(=O)(=O)N2CCN(C)CC2)cn1)C(=O)Nc1cccc(Cl)c1Cl (centres undefined)	0	-	-	-	0	-
COC(=O)c1ccc(N2OC3(C)C=CC2CC3)cc1 (centres undefined)	0	56	+	0	0	0
COC(=O)CSc1nc(C)c(C(C)=O)cc1C#N	0	24	0	0	0	0
Cc1c(C(=O)N2CCc3ccccc3C2)oc2ccccc12	0	39	74	-	0	0
O=C(O)CCCC(=O)Nc1ccc(N=Nc2ccccc2)cc1	0	0	0	0	0	0
CSc1nc(=NC(C)=O)ss1	0	33	68	?	0	0

Screens from PubChem BioAssay.
